Reference: the supplement of paper PMC6992640
± gives the standard deviation of the averaged measurements.

What was measured:
Assay in all cases: cell viability (% of vehicle); higher = less cytotoxic
Details in all cases: 10 µM; 72 h
HCI01 = system: HCI01 (cells of a triple-negative basal-like breast cancer xenograft)
HCI03 = system: HCI03 (cells of an ER-positive luminal breast cancer xenograft)
HCI09 = system: HCI09 (cells of a triple-negative luminal androgen receptor type breast cancer xenograft)
HCI11 = system: HCI11 (cells of an ER-positive luminal breast cancer xenograft)
HCI13 = system: HCI13 (cells of an ER-positive luminal breast cancer xenograft)
HCI16 = system: HCI16 (cells of a triple-negative basal-like breast cancer xenograft)
UCD52 = system: UCD52 (cells of a triple-negative basal-like breast cancer xenograft)
WHIM2 = system: WHIM2 (cells of a triple-negative basal-like breast cancer xenograft)
WHIM30 = system: WHIM30 (cells of a triple-negative basal-like breast cancer xenograft)
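Also: PDX cells carrying CMV promoter-driven luciferase, viability read as total photon flux per second by IVIS imaging following D-luciferin, vehicle control 0.1% DMSO.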

| Structure (SMILES) | cell viability (HCI01) | cell viability (HCI03) | cell viability (HCI09) | cell viability (HCI11) | cell viability (HCI13) | cell viability (HCI16) | cell viability (UCD52) | cell viability (WHIM2) | cell viability (WHIM30) |
| --- | --- | --- | --- | --- | --- | --- | --- | --- | --- |
| CN(C)CCN1C(=O)c2cccc3cc(N)cc(c23)C1=O [Amonafide] | 103 ± 4 | 69.4 | 42.7 ± 14 | 90.4 | 64.7 ± 3.1 | 196 | 138 ± 26 | 55.5 ± 5.5 | 78.5 ± 1.6 |
| C=CCc1cc(OC)c(O)c(C(=O)NCCO)c1 [Alibendol] | 98.3 ± 18 | 139 | 107 ± 17 | 110 | 68 ± 5 | 133 | 109 ± 3.4 | 115 ± 23 | 138 ± 20 |
| NC(=O)N1c2ccccc2CC(=O)c2ccccc21 [Oxcarbazepine] | 91.5 ± 16 | 133 | 107 ± 16 | 98.9 | 104 ± 15 | 124 | 99.59 ± 0.42 | 91.2 ± 2.1 | 159 ± 3.8 |
| CCC1OC(=O)C(C)C(OC2CC(C)(OC)C(O)C(C)O2)C(C)C(OC2OC(C)CC(N(C)C)C2O)C(C)(O)CC(C)CN(C)C(C)C(O)C1(C)O.O.O (centres undefined) [Azithromycin Dihydrate] | 110 ± 9 | 114 | 101 ± 10 | 112 | 144 ± 5 | 104 | 85.4 ± 1.5 | 102 ± 2.7 | 89 ± 1.7 |
| CC#CC1(O)CCC2C3CCC4=CC(=O)CCC4=C3C(c3ccc(N(C)C)cc3)CC21C (centres undefined) [Mifepristone] | 113 ± 13 | 99.2 | 72.6 ± 18 | 73.5 | 47.5 ± 0.63 | 89.3 | 73.3 ± 6.9 | 89.7 ± 2.1 | 93.3 ± 3 |
| COc1cc(NC(C)CCCN)c2ncccc2c1.O=P(O)(O)O.O=P(O)(O)O (centres undefined) [Primaquine Diphosphate] | 56.3 ± 9.8 | 95.2 | 29.3 ± 9.9 | 49 | 68.2 ± 11 | 116 | 75.7 ± 10 | 70.5 ± 11 | 112 ± 1.8 |
| CCOC(=O)C1=C(C)NC(C)=C(C(=O)OC)C1c1cccc(Cl)c1Cl (centres undefined) [Felodipine] | 116 ± 5 | 117 | 118 ± 6.6 | 114 | 112 ± 15 | 97.9 | 88.5 ± 2.3 | 102 ± 10 | 124 ± 2.7 |
| CCC1=CC2CN(C1)Cc1c([nH]c3ccccc13)C(C(=O)OC)(c1cc3c(cc1OC)N(C)C1C(O)(C(=O)OC)C(OC(C)=O)C4(CC)C=CCN5CCC31C54)C2 (centres undefined) [Vinorelbine] | 100 ± 15 | 105 | 70.5 ± 25 | 78.5 | 46 ± 4.7 | 167 | 57.5 ± 23 | 60.5 ± 12 | 96.7 ± 3.6 |
| CSc1nc2cc(Oc3cccc(Cl)c3Cl)c(Cl)cc2[nH]1 [Triclabendazole] | 99.7 ± 4.9 | 108 | 83 ± 23 | 97.1 | 47.9 ± 7.4 | 127 | 89.2 ± 6.4 | 124 ± 34 | 134 ± 14 |
| CCC(CC)C(NC(C)=O)C1C(N=C(N)N)CC(C(=O)O)C1O (centres undefined) [Peramivir] | 112 ± 9.2 | 110 | 91.2 ± 18 | 98 | 102 ± 20 | 78.9 | 81.6 ± 14 | 97.5 ± 6.7 | 136 ± 24 |
| Nc1nccs1 [Aminothiazole] | 147 ± 24 | 105 | 101 ± 3.2 | 117 | 98.3 ± 7.8 | 136 | 91.8 ± 5.1 | 116 ± 5.8 | 105 ± 18 |
| CN1C(C(=O)Nc2ccccn2)=C(O)c2ccccc2S1(=O)=O [Piroxicam] | 103 ± 9.8 | 102 | 53.8 ± 29 | 133 | 103 ± 3.6 | 90.5 | 88.27 ± 0.58 | 91.5 ± 17 | 117 ± 13 |
| Cc1ccc(C(=O)c2cc(O)c(O)c([N+](=O)[O-])c2)cc1 [Tolcapone] | 70.6 ± 40 | 52.5 | 14.6 ± 1.4 | 57.5 | 64.16 ± 0.48 | 84.2 | 71.6 ± 18 | 117 ± 26 | 120 ± 7.5 |
| CS(=O)(=O)O.N#CC1(c2ccc(NC(=O)c3cccnc3NCc3ccncc3)cc2)CCCC1 [Apatinib] | 140 ± 88 | 109 | 33.4 ± 8.3 | 65.4 | 65 ± 2 | 119 | 48.5 ± 6.5 | 85.3 ± 4.8 | 105 ± 19 |
| CCCCOc1cc(C(=O)OCCN(CC)CC)ccc1N.Cl [Oxybuprocaine HCl] | 162 ± 33 | 99.6 | 83.9 ± 11 | 88.8 | 95.5 ± 34 | 149 | 90 ± 31 | 126 ± 24 | 189 ± 3.2 |
| Nc1ncn(C2CC(O)C(CO)O2)c(=O)n1 (centres undefined) | 145 ± 29 | 140 | 96 ± 13 | 108 | 126 ± 12 | 123 | 136 ± 30 | 105 ± 16 | 189 ± 7.4 |
| CCOC(=O)C1=CC(OC(CC)CC)C(NC(C)=O)C(N)C1.O=P(O)(O)O (centres undefined) [Oseltamivir phosphate] | 111 ± 30 | 126 | 93.5 ± 5.9 | 95.4 | 93.1 ± 9 | 124 | 105 ± 16 | 98.9 ± 12 | 113 ± 1.6 |
| CCNC1CN(CCCOC)S(=O)(=O)c2sc(S(N)(=O)=O)cc21 (centres undefined) [Brinzolamide] | 108 ± 12 | 142 | 97.6 ± 15 | 139 | 132 ± 16 | 100 | 88.17 ± 0.49 | 104 ± 12 | 96.6 ± 7.1 |
| NC(CO)(CO)CO [Trometamol] | 86.3 ± 6.3 | 114 | 94.9 ± 21 | 91.5 | 58.4 ± 13 | 104 | 86 ± 7 | 99.2 ± 16 | 113 ± 12 |
| CCCCCCCCCCCCCCCC(=O)OCC=C(C)C=CC=C(C)C=CC1=C(C)CCCC1(C)C [Retinyl (Vitamin A) Palmitate] | 102 ± 22 | 100 | 88.4 ± 3.2 | 88.1 | 79 ± 17 | 104 | 94.3 ± 4.9 | 112 ± 27 | 125 ± 13 |
| CN(C)CCc1c[nH]c2ccc(CC3COC(=O)N3)cc12 (centres undefined) [Zolmitriptan] | 86.8 ± 19 | 134 | 107 ± 11 | 96 | 119 ± 21 | 107 | 94.8 ± 8.3 | 86.6 ± 2.1 | 131 ± 11 |
